Reference: PubChem BioAssay (NCATS)
Several values for one entry are separate records, joined by “and”; a condition that tells them apart may be missing. Identical values can stand only once. Results filed as inconclusive are left out. Entries that show only a call come without a potency. Activity calls are given as the source filed them. Unless noted, calls follow the shape of the dose curve; as a rule, active = well fitted curve in the direction sought with a large enough effect; inconclusive = small, poorly fitted or top-dose-only effect, or another doubt; inactive = no such curve, though single readings can be large; an effect the other way counts as inactive or inconclusive.

Tests used:
[1] = target: Cytochrome P450 3A4 (Homo sapiens) (UniProt P08684); assay: qHTS Assay for Inhibitors and Substrates of Cytochrome P450 3A4 (AID 884); also: series mostly up to about 57 µM; nearly all actives have a fitted effect of over 50% in size
Chain of Cytochrome P450 3A4 (Homo sapiens) (P08684 whole entry, looked up): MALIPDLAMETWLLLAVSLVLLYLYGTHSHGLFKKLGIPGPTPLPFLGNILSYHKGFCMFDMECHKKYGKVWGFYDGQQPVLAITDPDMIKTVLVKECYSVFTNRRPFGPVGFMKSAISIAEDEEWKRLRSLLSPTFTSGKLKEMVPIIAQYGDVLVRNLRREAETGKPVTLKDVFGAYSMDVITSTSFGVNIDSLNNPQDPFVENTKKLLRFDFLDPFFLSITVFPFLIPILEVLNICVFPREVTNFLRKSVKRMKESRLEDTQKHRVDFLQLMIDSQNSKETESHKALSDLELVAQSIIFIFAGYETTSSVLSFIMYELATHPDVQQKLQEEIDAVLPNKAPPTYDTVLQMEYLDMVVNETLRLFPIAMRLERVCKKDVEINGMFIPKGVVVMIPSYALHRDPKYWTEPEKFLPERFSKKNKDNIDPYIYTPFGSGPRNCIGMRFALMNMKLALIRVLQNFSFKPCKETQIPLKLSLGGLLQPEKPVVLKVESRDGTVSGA
In short: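 Luminescent readout of luciferin produced by CYP3A4 (20 nM) dealkylation of Luciferin-PPXE, 25 uM (its KM). NADPH-driven reaction ran 60 min at RT after 10 min compound preincubation; data scaled to 57 uM ketoconazole as 100% inhibition.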

[2] = Cell Viability - LYMP2-003 (AID 965);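 also: cells exposed to compounds for 24 h before reading; nearly all actives have a fitted effect of over 50% in size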
In short: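 Human lymphoblastoid LYMP2-003 cells, 2500/well, exposed to compounds for 24 h at 37 C in complete medium. Viability read as intracellular ATP by CellTiter-Glo luminescence; AC50 from Hill-equation fits of qHTS concentration-response data.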

[3] = Cell Viability - LYMP1-002 - Assay at 40 hr (AID 994); also: nearly all actives have a fitted effect of over 60% in size
In short: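 Concentration-dependent ATP loss after 40 hr treatment at 37 C defined toxicity; AC50 values were obtained by fitting the standard Hill equation.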

[4] = target: Bile acid receptor (Homo sapiens) (UniProt Q96RI1); assay: qHTS assay for small molecule antagonists of farnesoid X receptor signaling (AID 588526; calls by dose curve)
Chain of Bile acid receptor (Homo sapiens) (Q96RI1 whole entry, looked up): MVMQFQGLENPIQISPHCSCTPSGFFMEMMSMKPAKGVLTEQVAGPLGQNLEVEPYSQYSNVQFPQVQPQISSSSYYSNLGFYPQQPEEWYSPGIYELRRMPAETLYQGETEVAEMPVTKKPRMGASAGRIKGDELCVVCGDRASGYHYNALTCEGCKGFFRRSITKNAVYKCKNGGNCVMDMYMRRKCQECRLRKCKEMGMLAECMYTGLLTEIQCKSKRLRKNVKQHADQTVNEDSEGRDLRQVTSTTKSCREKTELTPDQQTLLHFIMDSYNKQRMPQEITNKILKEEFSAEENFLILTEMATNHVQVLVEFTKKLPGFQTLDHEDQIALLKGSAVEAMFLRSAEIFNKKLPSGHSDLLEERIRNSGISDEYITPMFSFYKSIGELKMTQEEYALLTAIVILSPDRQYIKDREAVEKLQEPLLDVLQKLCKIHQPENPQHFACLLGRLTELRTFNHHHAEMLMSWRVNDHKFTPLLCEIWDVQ
In short: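 Beta-lactamase reporter antagonist mode: HEK293T FXR-UAS-bla cells, titrated compound, CDCA stimulation, 16 h 37 C, CCF4 dye 2 h RT. Data normalized to CDCA 50 uM and DMSO; Hill-fit IC50.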

[5] = target: Glucocorticoid receptor (Homo sapiens) (UniProt P04150); assay: qHTS assay for small molecule agonists of glucocorticoid receptor signaling (AID 588532; active = well fitted curve in the direction sought with a large enough effect in the signal ratio, with a control signal flat; the % refers to the signal ratio); settings: HeLa MMTV-bla, beta-lactamase ratio, agonist, 18 h; stronger effect = higher value; percent of dexamethasone control, DMSO zero
Chain of Glucocorticoid receptor (Homo sapiens) (P04150 whole entry, looked up): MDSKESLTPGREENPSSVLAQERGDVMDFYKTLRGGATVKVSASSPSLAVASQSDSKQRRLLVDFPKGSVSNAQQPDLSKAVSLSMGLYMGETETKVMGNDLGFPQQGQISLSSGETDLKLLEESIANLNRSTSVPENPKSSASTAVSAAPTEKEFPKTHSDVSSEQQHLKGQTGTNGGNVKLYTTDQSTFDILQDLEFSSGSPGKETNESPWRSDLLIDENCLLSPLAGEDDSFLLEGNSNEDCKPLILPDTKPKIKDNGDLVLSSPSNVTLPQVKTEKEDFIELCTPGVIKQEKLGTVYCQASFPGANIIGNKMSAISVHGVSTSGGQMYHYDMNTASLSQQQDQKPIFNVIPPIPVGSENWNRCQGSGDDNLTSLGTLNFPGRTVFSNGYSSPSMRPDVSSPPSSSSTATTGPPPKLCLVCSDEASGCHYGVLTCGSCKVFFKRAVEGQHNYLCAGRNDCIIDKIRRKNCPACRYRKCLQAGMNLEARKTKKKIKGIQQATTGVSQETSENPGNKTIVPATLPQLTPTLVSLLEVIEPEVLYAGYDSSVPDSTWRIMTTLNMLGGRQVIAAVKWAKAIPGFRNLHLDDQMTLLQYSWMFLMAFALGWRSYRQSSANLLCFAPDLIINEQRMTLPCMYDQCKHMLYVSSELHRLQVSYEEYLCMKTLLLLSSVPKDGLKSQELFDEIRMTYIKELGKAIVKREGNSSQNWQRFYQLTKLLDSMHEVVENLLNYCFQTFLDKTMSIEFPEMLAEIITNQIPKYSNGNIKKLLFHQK
In short: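 Quantitative HTS using CellSensor MMTV-bla HeLa cells in charcoal/dextran-treated serum; compounds tested up to 92 uM. After 18 h at 37 C, CCF4 dye reported reporter induction.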

[6] = qHTS assay for small molecule antagonists of peroxisome proliferator-activated receptor delta signaling (AID 588535; active = well fitted inhibition curve with a large enough effect in the signal ratio, with a control signal flat, not every such curve was filed as active; the % refers to the signal ratio;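 as to max response: cells co-treated with a PPAR-delta agonist as stimulator during compound exposure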); settings: HEK293T PPARd-UAS-bla, beta-lactamase FRET ratio, 18 h; 460 nm channel
In short: (§1)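 Antagonist-mode qHTS using GeneBLAzer PPAR-delta-UAS-bla HEK293T cells; compound exposure 18 hrs at 37 C over a titration. Ratiometric CCF4 fluorescence at 460/530 nm; concentration-response points fitted to the Hill equation.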

[7] = target: Peroxisome proliferator-activated receptor delta (Homo sapiens) (UniProt Q03181); assay: as above
Chain of Peroxisome proliferator-activated receptor delta (Homo sapiens) (Q03181 whole entry, looked up): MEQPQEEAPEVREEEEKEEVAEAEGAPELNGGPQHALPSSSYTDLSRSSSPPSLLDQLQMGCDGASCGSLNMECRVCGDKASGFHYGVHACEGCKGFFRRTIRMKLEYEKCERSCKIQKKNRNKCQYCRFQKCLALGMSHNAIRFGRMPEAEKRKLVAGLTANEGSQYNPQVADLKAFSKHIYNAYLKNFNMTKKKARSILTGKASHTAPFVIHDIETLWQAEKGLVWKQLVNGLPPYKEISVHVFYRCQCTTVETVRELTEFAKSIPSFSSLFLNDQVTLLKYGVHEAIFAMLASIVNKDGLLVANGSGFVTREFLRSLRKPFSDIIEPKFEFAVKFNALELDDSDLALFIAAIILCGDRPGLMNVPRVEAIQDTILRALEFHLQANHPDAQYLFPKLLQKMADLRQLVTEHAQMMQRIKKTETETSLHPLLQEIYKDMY
In short: as §1

[8] = qHTS assay for small molecule agonists of the antioxidant response element (ARE) signaling pathway (AID 651741; active = well fitted activation curve with a large enough effect in the signal ratio; the % refers to the signal ratio)
In short: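 Agonist activity is measured as ARE-driven beta-lactamase expression in a stable HepG2 reporter line, using 16 h compound treatment at 37 C and a FRET substrate fluorescence readout after 2 h.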

[9] = qHTS assay for small molecule activators of the p53 signaling pathway (AID 651743; active = well fitted activation curve with a large enough effect in the signal ratio, not every such curve was filed as active; the % refers to the signal ratio; also: series mostly up to about 92 µM); settings: HCT-116 p53RE-bla, beta-lactamase FRET ratio, 16 h; activation: stronger effect = higher value
In short: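 A beta-lactamase reporter under p53 response element control, stably carried by HCT-116 cells, reported pathway activation. Test compounds were applied for 16 hours at 37 C, and fluorescence was measured 2 hours after adding the B/G FRET substrate.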

[10] = qHTS assay for small molecule activators of the nuclear factor-kappa B (NF-kB) signaling pathway (AID 651749; active = well fitted activation curve with a large enough effect in the signal ratio; the % refers to the signal ratio; also: series mostly up to about 77 µM); settings: NF-kB-bla ME-180 cells, beta-lactamase FRET ratio, 16 h; activation: stronger effect = higher value
In short: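 FRET-based beta-lactamase detection in ME-180 cells reports NF-kB response-element-driven transcription following overnight (16 hr) compound treatment.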

[11] = target: Nuclear receptor subfamily 1 group I member 2 (Rattus norvegicus) (UniProt Q9R1A7); assay: qHTS assay for small molecule activators of the rat pregnane X receptor (rPXR) signaling pathway (AID 651751; call rule not given here); settings: rPXR reporter cells, luciferase (One-Glo), 24 h
Chain of Nuclear receptor subfamily 1 group I member 2 (Rattus norvegicus) (Q9R1A7 whole entry, looked up): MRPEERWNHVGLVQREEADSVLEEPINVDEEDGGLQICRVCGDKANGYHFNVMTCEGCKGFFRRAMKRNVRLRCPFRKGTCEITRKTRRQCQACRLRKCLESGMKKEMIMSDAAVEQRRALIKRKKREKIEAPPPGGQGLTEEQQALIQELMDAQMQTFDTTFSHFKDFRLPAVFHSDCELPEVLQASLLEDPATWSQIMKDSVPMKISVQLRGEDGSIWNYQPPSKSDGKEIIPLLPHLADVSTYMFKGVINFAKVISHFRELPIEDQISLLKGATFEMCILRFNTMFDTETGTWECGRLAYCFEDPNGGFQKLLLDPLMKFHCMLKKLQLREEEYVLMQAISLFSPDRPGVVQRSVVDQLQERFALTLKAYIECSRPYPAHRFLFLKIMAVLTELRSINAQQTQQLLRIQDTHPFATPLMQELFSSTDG

[12] = qHTS assay for small molecule activators of the human pregnane X receptor (PXR) signaling pathway (AID 720659; call rule not given here)
[13] = Cellular Toxicity (caspase-3) HUV-EC-C (AID 656)
In short: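 HUV-EC-C cells (1000/well) in complete medium, compound-treated 16 h at 37 °C; caspase-3/7 activity read by Caspase-Glo 3/7 luminescence. Normalized to DMSO (basal) and 100 uM tamoxifen (100%); AC50 from Hill-equation concentration-response fits.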

[14] = MultiTox-Fluor Cytotoxicity Assay - LYMP1-001 - Live Cells (AID 947)
[15] = Cell Viability - LYMP2-015 (AID 971); also: nearly all actives have a fitted effect of over 55% in size
In short: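 AC50 values reflect Hill-model fits of ATP-based luminescence (CellTiter-Glo) from a human lymphoblastoid line, 2500 cells/well, treated 24 hr at 37 C.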

[16] = Cell Viability - LYMP2-020 (AID 986); also: series mostly up to about 92 µM; nearly all actives have a fitted effect of over 55% in size
In short: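 Cells at 2500 per well receive a 24 hr compound exposure at 37 C. Viability is measured as ATP-dependent luciferase luminescence, with AC50 modeled from qHTS concentration-response curves.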

[17] = target: Peroxisome proliferator-activated receptor gamma (Homo sapiens) (UniProt P37231); assay: qHTS assay for small molecule antagonists of peroxisome proliferator-activated receptor gamma signaling (AID 588537; active = well fitted inhibition curve with a large enough effect in the signal ratio, with a control signal flat, not every such curve was filed as active; the % refers to the signal ratio;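 also: reporter cells co-stimulated with 50 nM rosiglitazone agonist during compound treatment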)
Chain of Peroxisome proliferator-activated receptor gamma (Homo sapiens) (P37231 whole entry, looked up): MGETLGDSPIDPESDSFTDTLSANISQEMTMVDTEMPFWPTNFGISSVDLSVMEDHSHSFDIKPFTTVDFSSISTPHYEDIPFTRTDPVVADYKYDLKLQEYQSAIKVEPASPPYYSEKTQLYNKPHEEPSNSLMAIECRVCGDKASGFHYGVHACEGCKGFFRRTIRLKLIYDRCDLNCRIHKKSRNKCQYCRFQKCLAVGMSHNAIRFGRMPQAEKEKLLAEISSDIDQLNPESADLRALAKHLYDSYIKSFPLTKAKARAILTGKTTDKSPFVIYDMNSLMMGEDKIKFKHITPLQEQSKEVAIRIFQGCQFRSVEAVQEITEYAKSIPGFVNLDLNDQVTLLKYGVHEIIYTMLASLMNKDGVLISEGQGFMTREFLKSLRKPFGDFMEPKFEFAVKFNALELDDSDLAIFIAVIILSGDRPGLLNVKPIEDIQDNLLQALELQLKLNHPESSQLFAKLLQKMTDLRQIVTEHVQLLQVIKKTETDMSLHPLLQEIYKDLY
In short: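 Cell-based beta-lactamase assay; GW9662 served as the antagonist control. Stimulation used rosiglitazone, final 50 nM, 16 h, 37 C.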

[18] = target: Vitamin D3 receptor (Homo sapiens) (UniProt P11473); assay: qHTS assay for small molecule antagonists of vitamin D receptor signaling (AID 588541; calls by dose curve;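 also: receptor activated by calcitriol during compound treatment; series mostly up to about 77 µM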)
Chain of Vitamin D3 receptor (Homo sapiens) (P11473 whole entry, looked up): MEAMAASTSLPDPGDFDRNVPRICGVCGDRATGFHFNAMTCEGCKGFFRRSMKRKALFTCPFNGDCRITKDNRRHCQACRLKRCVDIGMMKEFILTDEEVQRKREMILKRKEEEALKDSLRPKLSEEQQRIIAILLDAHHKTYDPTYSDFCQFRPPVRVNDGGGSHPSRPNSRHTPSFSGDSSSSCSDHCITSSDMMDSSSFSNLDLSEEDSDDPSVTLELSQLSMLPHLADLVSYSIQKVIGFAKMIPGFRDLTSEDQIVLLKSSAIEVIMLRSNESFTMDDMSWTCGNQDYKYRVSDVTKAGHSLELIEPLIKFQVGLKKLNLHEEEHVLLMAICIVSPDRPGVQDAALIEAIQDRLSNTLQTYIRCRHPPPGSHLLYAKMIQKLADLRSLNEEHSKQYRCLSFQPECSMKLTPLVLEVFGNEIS
In short: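 Antagonist-mode beta-lactamase reporter assay: HEK293T VDR-UAS-bla cells were exposed to titrated compound alongside 1-alpha,25-dihydroxyvitamin D3 at 3 nM final for 16 h. Values were normalized to the 50 nM agonist control and DMSO basal, with IC50 and efficacy from Hill equation fits.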

[19] = target: Vitamin D3 receptor (Homo sapiens) (UniProt P11473); assay: qHTS assay for small molecule agonists of vitamin D receptor signaling (AID 588543; calls by dose curve)
In short: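 VDR-UAS-bla HEK293T cells, 2000/well, 2% charcoal-stripped FBS; compound titration 16 h at 37 C; CCF4 beta-lactamase ratio read. Normalized to 50 nM 1-alpha,25-dihydroxyvitamin D3 (100%) and DMSO; Hill fit gives EC50, efficacy.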

SMILES	Potency [1]	Potency [2]	Potency [3]	outcome [4]	activation [5]	max response [6] [%]	Potency [7]	Potency [8]	activation [9]	activation [10]	max response [11]	outcome [12]	outcome [13]	Potency [14]	Potency [15]	Potency [16]	Potency [17]	outcome [18]	outcome [19]
CC(C)(C)OOC(C)(C)C	inactive	inactive	inactive	inactive	-1.7% (inactive)	29.5	inactive	inactive	-4.97% (inactive)	1.21% (inactive)	2.42% (inactive)	inactive							
O=C(Cl)/C=C/C(=O)Cl	inactive		inactive	inactive	18.2% (inactive)			inactive	-2.72% (inactive)	2.63% (inactive)	0.356% (inactive)	inactive	inactive	inactive	inactive	inactive	inactive	inactive	inactive
C=CCOC(C)=O	inactive			inactive	10.3% (inactive)			inactive	-2.44% (inactive)	-0.256% (inactive)	-1.67% (inactive)	inactive	inactive	inactive	inactive			inactive	inactive
CCCSC(=O)Cl	inactive	inactive	inactive	inactive	2.44% (inactive)			inactive	-3.85% (inactive)	-0.498% (inactive)	-3.99% (inactive)	inactive	inactive	inactive	inactive			inactive	inactive
[O-][Br+2]([O-])O	inactive	inactive	inactive		11.8% (inactive) and -3.56% (inactive)			inactive	-0.499% (inactive) and 0.319% (inactive)	0.211% (inactive) and 0.528% (inactive)			inactive		inactive		inactive	inactive	inactive
CC(Cl)Cl	inactive		inactive	inactive	-9.28% (inactive)	2.53	inactive	inactive	-4.47% (inactive)	3.47% (inactive)	-1.43% (inactive)	inactive	inactive		inactive	inactive		inactive	inactive
Nc1ccccc1Cl	inactive	inactive	inactive	inactive	-0.0832% (inactive)	6.02	inactive	inactive	-1.73% (inactive)	0.524% (inactive)	9.37% (inactive)	inactive	inactive	inactive	inactive	inactive		inactive	inactive
CN=C=S		inactive		inactive		11.4	inactive	inactive	-0.537% (inactive) and -2.4% (inactive)	0.411% (inactive) and -0.263% (inactive)	1.38% (inactive) and 4.99% (inactive)	inactive	inactive				inactive	inactive	inactive
C=CCOC(=O)c1ccccc1N	inactive		inactive		3.1% (inactive)	8.66	inactive				4.98% (inactive)	inactive		inactive		inactive		inactive	inactive
ClCBr	inactive		inactive	inactive	-4.32% (inactive)	36.6	inactive				0.745% (inactive)	inactive	inactive	inactive			inactive	inactive	inactive
Brc1ccccc1		inactive			-10.5% (inactive) and -5.75% (inactive)	10.8	inactive		-1.82% (inactive) and -1.95% (inactive)	1.07% (inactive) and -1.27% (inactive)	0.981% (inactive) and 1.34% (inactive)	inactive					inactive	inactive	inactive
